The subject of assay [1] is XIP peptide (Xip251-270) binding. In words: XIP fragment 251-270 binding compounds – biochemical, small-molecule microarray, fluorescence 635/667 nm, 0.1 µg/mL protein, primary screen (AID 1182). The conditions noted are these: fluorescent protein binding, 635 nm, higher = more signal, called active from +8 up or from −8 down.
In a further assay the test system is XIP peptide (Xip251-270). In words: compounds binding XIP fragment 251-270 – biochemical, small-molecule microarray, fluorescence 635/667 nm, 0.5 µg/mL protein, primary screen (AID 1183). Particulars: fluorescence 635 nm, higher = more signal.
Assay [2] is described as follows: blood-stage malaria parasite viability loss – strain 3D7, DAPI fluorescence, 100 nL, primary screen (AID 1184).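 Note: parasites grown inside human red blood cells in medium with human serum.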 The conditions noted are these: P. falciparum 3D7 growth, 3 d, higher = more signal.
Assay [3] concerns the target Homeobox protein Hox-A13 (Mus musculus) (UniProt Q62424). Description: disruptors of Hoxa13 oligonucleotide interaction – biochemical, fluorescence polarization, labeled oligonucleotide, primary screen (AID 1185). The conditions noted are these: Hoxa13:DNA binding, 15 min, higher = more signal, called active from +8 up or from −8 down. (In general: Polarisation of emitted light reports the rotation of a fluorescent probe.)

Calls of active or inactive are those of the source.

Homeobox protein Hox-A13 (Mus musculus), sequence (Q62424 whole entry, looked up): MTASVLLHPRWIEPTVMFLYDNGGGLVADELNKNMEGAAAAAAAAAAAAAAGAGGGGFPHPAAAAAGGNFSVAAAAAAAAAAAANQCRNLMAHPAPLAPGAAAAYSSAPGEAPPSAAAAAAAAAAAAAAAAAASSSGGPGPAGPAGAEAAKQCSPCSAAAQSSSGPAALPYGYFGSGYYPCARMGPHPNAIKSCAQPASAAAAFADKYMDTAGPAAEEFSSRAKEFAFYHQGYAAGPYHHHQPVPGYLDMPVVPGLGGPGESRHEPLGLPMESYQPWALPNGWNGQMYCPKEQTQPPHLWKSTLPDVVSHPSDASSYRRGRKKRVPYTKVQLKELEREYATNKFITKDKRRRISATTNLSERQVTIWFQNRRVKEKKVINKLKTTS

With `O=C(NN=C1C[C@@H](O)[C@@H](O)[C@@H]2[C@@H]3C(=O)N(Cc4ccccc4)C(=O)[C@@H]3CC[C@H]12)OCc1ccccc1`, the figures for the composite z-score (in assay [1]; in the assay with XIP peptide (Xip251-270)) were -0.578 (inactive) and -0.0586, respectively. For the same compound, the z-score in assay [2] was 0.892; in assay [3], -0.2 (inactive).
`CCN1C(=O)[C@H]2[C@H]3[C@H](O)[C@H](O)CC(=NOCC=C(C)CCC=C(C)C)[C@@H]3CC[C@H]2C1=O`: the composite z-score is -0.544 (inactive) in assay [1] and 0.615 with XIP peptide (Xip251-270). Also, the results for the z-score in assay [2] and in assay [3] were -0.298 and -3.73 (inactive), respectively.
As for `CC(C)CON=C1[C@H]2CCn3c(=O)n(C)c(=O)n3[C@H]2[C@H](O)[C@@H]2O[C@H]12`, the composite z-score in assay [1] is -0.12 (inactive); in the assay with XIP peptide (Xip251-270), 0.245. For the same compound, the z-score in assay [2] was 1.43; in assay [3], 0.322 (inactive).
On the same counts, the results for `CSCC[C@@H]1NC(=O)CC=C[C@@H](C)COC(=O)[C@H](C)COC1=O` are 0.439 (inactive), 0.8, 0.461 and 0.0971 (inactive).
Turning to `CC(C)(C)N1C(=O)[C@H]2[C@H]3[C@H](O)[C@H](O)CC(=NNC(=O)OCc4ccccc4)[C@@H]3CC[C@H]2C1=O`, the composite z-score was 0.0863 (inactive) in assay [1] and 0.195 in the assay with XIP peptide (Xip251-270). Besides, the z-score in assay [2] was 2.05; in assay [3] it was 0.408 (inactive).
As to `COC(=O)[C@H](C)NC(=O)CCC1CC(OC(=O)NCc2ccc3c(c2)OCO3)CC2(CCCC(COC(=O)NCc3ccccc3)O2)O1` (some centres not stated), the composite z-score in assay [1] was 0.361 (inactive); in the assay on XIP peptide (Xip251-270) it was 0.554. The z-score in assay [2] is -1.75; in assay [3] it was -2.47 (inactive).
In the case of `CON=C(C)CCC(=O)OC[C@H]1O[C@H](C#Cc2ccccc2)C=C[C@@H]1Oc1ccc(C)cc1`, the composite z-score in assay [1] was 0.177 (inactive); in the assay with XIP peptide (Xip251-270), 0.627. Also, the z-score in assay [2] was -0.306; in assay [3], -4.45 (inactive).
The matching figures for `O=C1[C@H]2[C@H]3[C@H](O)[C@H](O)CC(=NO[C@@H]4O[C@H](CO)[C@@H](O)[C@H](O)[C@H]4O)[C@@H]3CC[C@H]2C(=O)N1C[C@@H]1CCCO1`: 0.357 (inactive), 0.385, -1.49 and -0.192 (inactive).

The values are drawn from PubChem BioAssay.
